Rows were chosen to be rich in hits. Some 2.4% of all compounds tested hit in one or more screens of this group.
CHT block = inhibitors of human choline transporter CHT. Q9GZV3. B-score at 10 µM. AID 488975. actives 0.86% (n = 310,000). CHT-expressing cells, membrane potential dye, choline response; active compounds read low;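 active = B-score over 3 SD under the library average, and starting fluorescence ratio not unusually high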;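 note: choline stimulus applied at its EC90 after an EC20 pre-addition; B-score computed on integrated fluorescence ratio after choline addition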
Target sequence (Q9GZV3 whole entry, looked up): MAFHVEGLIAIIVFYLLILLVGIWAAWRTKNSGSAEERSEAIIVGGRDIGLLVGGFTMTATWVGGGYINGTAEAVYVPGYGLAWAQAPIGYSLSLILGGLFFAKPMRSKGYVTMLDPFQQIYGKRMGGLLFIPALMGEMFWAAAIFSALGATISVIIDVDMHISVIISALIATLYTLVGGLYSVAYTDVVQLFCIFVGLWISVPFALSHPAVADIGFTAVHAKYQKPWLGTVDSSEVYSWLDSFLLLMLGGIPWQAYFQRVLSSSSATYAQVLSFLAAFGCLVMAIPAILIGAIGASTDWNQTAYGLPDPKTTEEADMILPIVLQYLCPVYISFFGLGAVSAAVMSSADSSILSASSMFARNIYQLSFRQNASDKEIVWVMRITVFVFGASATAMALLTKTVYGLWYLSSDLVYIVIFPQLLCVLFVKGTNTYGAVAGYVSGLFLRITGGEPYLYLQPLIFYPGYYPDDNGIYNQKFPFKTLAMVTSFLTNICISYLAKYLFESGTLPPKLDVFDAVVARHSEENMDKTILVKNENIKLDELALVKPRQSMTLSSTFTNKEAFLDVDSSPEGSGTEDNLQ
TMEM16A inh = blocks the mouse calcium-activated chloride channel TMEM16A; Q8BHY3; HEK293 TMEM16A/YFP iodide influx fluorescence, ionomycin; normalized B-score (activity score, 25-100; higher = stronger inhibition) at 10 µM; actives 1.2% (n = 310,000); AID 588511;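 active = ratio plate-corrected score three or more library SD toward inhibition, starting fluorescence score within five deviations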;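 note: score derived from kinetic fluorescence span divided by baseline fluorescence per well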
CHT allo act = allosteric activators of human choline transporter CHT; B-score at 10 µM; Q9GZV3; actives 0.49% (n = 310,000); CHT-expressing cells, membrane potential dye, choline EC20; active compounds read high; LV-AA mutant CHT in HEK293 cells; AID 488977;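 active = initial fluorescence not abnormally high and integrated response B-score, plate-corrected, over 3 SD above library mean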
ANO1 activ = activates or potentiates the mouse TMEM16A chloride channel. Q8BHY3. HEK293 TMEM16A/YFP-H148Q/I152L, iodide quench fluorescence; active compounds read low. B-score at 10 µM. actives 0.3% (n = 340,000). AID 623877;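 active = fluorescence-ratio B-score plate-corrected deviation score at least 3 library SD below zero, with starting fluorescence score within 5 deviations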;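 note: channel opened by trigger with iodide after compound preincubation; score built on the fluorescence ratio of max minus min over baseline; more negative score means more quench and so TMEM16A activation or potentiation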
CHT act confirm = human CHT activation, confirmatory screen; shares compounds with CHT allo act; CHT-expressing cells, membrane potential dye fluorescence (FDSS); % of choline EC20–EC90 response window; HEK293 expressing CHT LV-AA mutant; choline added at its EC20; activation, % at 10 µM; actives 91% (n = 2,500); AID 504833;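 active = primary screen active, with duplicate mean activation above negative control mean plus 3 SD, cut at about 11% in these data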
HEK293 MP dye = CHT activator counter-screen hit in parental HEK293 cells; ratio readout change at 10 µM, hits read low; shares compounds with CHT allo act; actives 62% (n = 2,500); membrane potential dye fluorescence (FDSS); measured after EC20 choline addition;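 active = duplicate-averaged ratio beyond 3 SD from buffer wells, up or down, though filed actives are nearly all decreases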
A number is an active result; - = inactive; . = no result given; ! = repeats disagree.

SMILES | CHT block | TMEM16A inh | CHT allo act | ANO1 activ | CHT act confirm | HEK293 MP dye
CCCn1nc(C(=O)Nc2ccc3c(c2)OCO3)c2ccccc2c1=O | . | . | . | - | . | .
CN(C)c1ccc2c3c(ccc(N(C)C)c13)COC2 | - | - | 15 | - | 24 | -31
CCCOc1ccc(-c2cnc(N)s2)cc1 | - | - | - | - | . | .
COc1ccc(CNC(=O)CN(Cc2ccco2)C(=O)CNS(=O)(=O)c2ccc(C)cc2)cc1 | - | - | - | - | . | .
COCCNc1nc(-c2ccccc2)nc2ccccc12 | - | - | - | - | 31.1 | -35.9
Nc1cc(=O)[nH]c(SCC(=O)Nc2ccccc2-c2ccccc2)n1 | - | - | - | - | . | .
COc1ccc(S(=O)(=O)Nc2c(NC3CCCCC3)c3ccccc3oc2=O)cc1 | - | - | - | - | . | .
COc1cc2c(cc1OC)C(C)=NC1(CCCCC1)C2 | - | - | 9.8 | - | 30.0 | -43.5
CCN1CCN(C(=S)Nc2ccc3nc(N4CCN(CC)CC4)cc(C)c3c2)CC1 | - | - | - | - | 27.2 | -37.4
Cc1ccccc1OCc1n(CC(=O)OC2CC(C)CCC2C(C)C)c2ccccc2[n+]1C (configuration not stated) | - | 100 | - | - | 14 | -
C[n+]1cccc(C2C(C#N)=C(N)Oc3c2ccc2ccccc32)c1 (configuration not stated) | - | - | - | - | 43 | -57
CCCOc1ccc(N2C(=O)CC(SC(=N)N3N=C(c4ccccc4)CC3c3ccccc3)C2=O)cc1 (configuration not stated) | - | - | - | - | . | .
COc1ccc(C(=O)CSc2nnc(CNC(=O)c3ccco3)n2C)cc1 | - | - | 6.6 | - | 69 | -51
Fc1ccc(-c2cn(-c3ccccc3)c3[n+]2CCS3)cc1 | - | - | - | - | 51 | -42
CCCc1cc(=O)oc2c3c(cc(OCC(=O)NCC4CCC(C(=O)O)CC4)c12)OC(C)(C)CC3 (configuration not stated) | - | - | - | - | - | -
C/C(CC1CC(C)(C)OC1=O)=N\NC(N)=S (configuration not stated) | - | - | - | - | . | .
CCCCCCCCCCOC(=O)Cn1c(COc2ccc(OC)cc2)[n+](C)c2ccccc21 | - | 25! | 13 | - | 28 | -42
c1ccc(CN2CCN(CCN3CCn4c3nc3ccccc34)CC2)cc1 | - | - | - | - | 27 | -
O=C(CNCc1cccs1)Nc1ccc(N2CCCCCC2)cc1 | - | - | - | - | . | .
Cc1ccc(-c2nnc(Sc3nc4ccccc4o3)c3ccccc23)cc1 | - | - | - | - | . | .
CC(C)Nc1oc(Cc2cccc3ccccc23)nc1C#N | - | - | - | - | . | .
CCOc1ccccc1NC(=O)CSc1nnc(-c2ccco2)o1 | - | - | 16 | - | - | -
O=C(C[n+]1ccccc1)N/N=C/c1cc(Br)cc(Br)c1O | - | - | - | - | . | .
Cc1cc(OCC(=O)NCCN2CCOCC2)c2c(C)c(C)c(=O)oc2c1 | - | - | - | - | 56 | -54
Clc1ccc(-c2cn(-c3ccccc3)c3[n+]2CCS3)cc1 | - | - | - | - | 41 | -40
SMILES | CHT block | TMEM16A inh | CHT allo act | ANO1 activ | CHT act confirm | HEK293 MP dye
Cc1cc(C)c(C#N)c(SCc2cn3c(C)cccc3n2)n1 | - | - | - | - | 56 | -42
CC(C)CN1C(=O)c2ccc(C(=O)Nc3ccc(O)cc3C(=O)O)cc2C1=O | - | - | - | - | . | .
CN1CCN(c2nc3c(c(=O)[nH]c(=O)n3C)n2CCSc2nnnn2-c2ccccc2)CC1 | - | - | 8.19 | - | 58.7 | -67.8
N#CC1=C(Nc2ccccc2)SC=C(c2ccccc2)N=C1N1CCOCC1 | . | . | . | - | . | .
CN1CCN(c2ccccc2NC(=O)c2ccc(OCc3ccccc3)cc2)CC1 | - | - | - | - | 27 | -33
CS(=O)(=O)N1CCN(c2ccc([N+](=O)[O-])c(NCCN3CCOCC3)c2)CC1 | - | - | - | - | 32 | -40
O=C(NCC(O)c1ccccc1)c1ccc(Cl)c(S(=O)(=O)N2CCCC2)c1 (configuration not stated) | - | - | - | - | . | .
O=C(NC1CCCCC1)C(c1cccs1)N(Cc1cccs1)C(=O)c1ccco1 (configuration not stated) | - | - | - | - | 29.1 | -
CC(NC(=O)COC(=O)COc1ccc(C(=O)c2ccccc2)cc1)c1ccccc1 (configuration not stated) | . | . | . | - | . | .
Cc1ccc(C(NC(N)=O)c2ccccc2)cc1 (configuration not stated) | - | - | - | - | . | .
CCc1cc(Br)ccc1NC(=S)NCCc1ccccc1 | - | - | - | - | 12 | -
COc1cccc(/C=C/C(=O)OCC(=O)Nc2cc(C(F)(F)F)ccc2Cl)c1 | - | - | - | - | . | .
NCCc1nnc(SCc2ccc(F)cc2)o1 | - | - | - | - | . | .
Nc1ccc(Cl)c[n+]1Cc1cccc2cccnc12 | - | - | - | - | . | .
COc1cc(NC(=O)COC(=O)/C=C/c2ccccc2Cl)cc(OC)c1 | - | - | - | - | . | .
Cc1c(O)ccc2c(CN3CCN(CCO)CC3)cc(=O)oc12 | - | - | 17.4 | - | 65.6 | -70.3
CCCC(=O)Nc1cc2c3c(c1)CC(=O)N3CCC2 | - | - | - | - | . | .
CN(C)c1ccc(/C=C/c2cc[n+](C)cc2)cc1 | - | - | 6.46 | - | 33.6 | -
Cc1cc(C)n(-c2nc3ccccc3nc2N2CCCCCC2)n1 | - | - | - | - | 17 | -
CC1COc2c(N3CCN(C)CC3)c(F)cc3c(=O)c(C(=O)O)cn1c23 (configuration not stated) | - | - | 8.7 | - | 44 | -44
COc1ccc(S(=O)(=O)N2CCOCC2)cc1NC(=O)CN1CCC(Cc2ccccc2)CC1 | - | - | - | - | . | .
Cc1cc(C)n(-c2nc(SCCN(C)C)c3c4c(sc3n2)COC(C)(C)C4)n1 | - | - | - | - | 40.8 | -45
CCOc1ccc(N=Nc2c(=O)[nH]n3c(C)cc(C)nc23)cc1 | - | - | - | - | 42.0 | -48.7
CCCC[n+]1ccn(-c2nc3c([N+](=O)[O-])cccc3n2C)c1 | - | - | - | - | 67 | -55
CN1CCCC1CCNc1ccc2c(=O)c3ccccc3oc2c1 (configuration not stated) | - | - | 6.4 | - | 53 | -22
CCN(CC)S(=O)(=O)c1ccc(-c2nnc(SCC(C)=O)o2)cc1 | - | - | - | - | . | .
COc1ccc(C2=Nn3c(nnc3-c3ccccn3)SC2)cc1OC | - | - | - | - | . | .
CCCN(CC(=O)Nc1ccccc1Br)CC(=O)Nc1ccc(F)c(F)c1F | - | - | - | - | 18 | -
CCCOc1ccc(NC(=O)c2c(-c3ccccc3)noc2C)cc1 | - | - | - | - | . | .

Source: PubChem BioAssay (Johns Hopkins Ion Channel Center)
